For ten compounds, growth inhibition results are on record in PubChem BioAssay (NCI).

Assay [1] is described as follows: NCI Yeast Anticancer Drug Screen. Data for the rad50 strain (AID 155).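 Further: 0% = growth of vehicle-only cultures of the same strain.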 As to conditions: S. cerevisiae rad50 strain growth inhibition, active compounds read high. The essentials: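 Genetically altered yeast (DNA repair pathway); compound treatment; growth inhibition vs vehicle ctrl.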
The nature of assay [2]: NCI Yeast Anticancer Drug Screen. Data for the mec2-1 strain (AID 157). As to conditions: S. cerevisiae mec2-1 strain, active compounds read high. In outline: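 Growth inhibition is read against vehicle-treated controls after compound exposure of the mec2-1 yeast strain, which is defective in DNA damage repair or cell cycle control.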
Assay [3] can be described thus: NCI Yeast Anticancer Drug Screen. Data for the sgs1 mgt1 strain (AID 161).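 Further: 0% = growth of cultures given vehicle only.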 As to conditions: S. cerevisiae sgs1 mgt1 strain, active compounds read high. In outline: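 This yeast growth screen uses a strain with defined DNA-repair lesions; compound-treated growth is compared with vehicle-treated growth.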
Assay [4] in a line: NCI Yeast Anticancer Drug Screen. Data for the cln2 rad14 strain (AID 165).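 Further: 0% = growth equal to vehicle treated cultures.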 As to conditions: S. cerevisiae cln2 rad14 strain, active compounds read high. The essentials:
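Growth inhibition, relative to vehicle-treated controls, is the read-out. The test organism is a yeast strain with defined genetic alterations, cln2 rad14.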

The nature of assay [5]: NCI Yeast Anticancer Drug Screen. Data for the bub3 strain (AID 167). As to conditions: S. cerevisiae bub3 mutant strain, active compounds read high. The essentials:
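Yeast carrying a defined mutation is treated with each compound, and growth is compared with that of vehicle-exposed cells to give inhibition.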

The nature of assay [6]: NCI Yeast Anticancer Drug Screen. Data for the mlh1 rad18 strain (AID 175). The following applies: S. cerevisiae mlh1 rad18 strain growth inhibition, active compounds read high. The essentials: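 Cells of a genetically altered yeast strain, deficient in DNA damage repair, were treated with compound. Their growth was then compared with that of vehicle-treated cultures to give inhibition.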

The mark [7] stands for this setting: at 5.0 µM (retest, dose inferred, filed as 0.5).
Setting [8] is: at 50.0 µM (retest, dose inferred, filed as 5.0).

About 79,000 compounds went through this panel and 15% of them were active in at least one assay; those are over-represented in the sample as a whole. Unmarked numbers belong to inactive results. Calls of active or inactive are those of the source. No stated cut-off is given here; in the data, active means growth inhibition above about 70%; inactive means the rest. Where a SMILES comes first, the peptide text is derived from it. The star is where a group is joined. Trt = c1ccc(C(c2ccccc2)(c2ccccc2)*)cc1; Cbz = O=C(OCc1ccccc1)*

For the compound `N#C/C(=C1/C(=O)c2ccccc2-c2ccccc21)c1ccccc1`, the growth inhibition in assay [1] (setting [7]) is 92% (active); in assay [1] (setting [8]), 97% (active); in assay [1] (at 50.0 µM), 97.2% (active); in assay [2] (setting [7]), 100% (active); in assay [2] (setting [8]), 99% (active); in assay [2] (at 50.0 µM) it was 98.2% (active). The growth inhibition in assay [3] (setting [7]) was 99% (active); in assay [3] (setting [8]) it was 99% (active); in assay [3] (at 50.0 µM), 97.6% (active); in assay [4] (setting [7]), 61%; in assay [4] (setting [8]), 97% (active); in assay [4] (at 50.0 µM), 98.2% (active). Besides, the growth inhibition in assay [5] (setting [7]) was 99% (active); in assay [5] (setting [8]), 98% (active); in assay [5] (at 50.0 µM), 98% (active); in assay [6] (setting [7]), 99% (active); in assay [6] (setting [8]) it was 99% (active); in assay [6] (at 50.0 µM), 98.7% (active).
Consider `Fc1cccc(C2SCc3nc4ccccc4n32)c1F` (stereo not given), for which the growth inhibition in assay [1] (setting [7]) was -4%; in assay [1] (setting [8]), 2%; in assay [1] (at 50.0 µM), 63.3%; in assay [2] (setting [7]), -5%; in assay [2] (setting [8]), 23%; in assay [2] (at 50.0 µM) it was 54.8%. Also, the growth inhibition was -3% in assay [3] (setting [7]); 28% in assay [3] (setting [8]); 76.2% (active) in assay [3] (at 50.0 µM); -12% in assay [4] (setting [7]); -7% in assay [4] (setting [8]); 40.2% in assay [4] (at 50.0 µM). The growth inhibition is -5% in assay [5] (setting [7]); 14% in assay [5] (setting [8]); 73.3% (active) in assay [5] (at 50.0 µM); -8% in assay [6] (setting [7]); 7% in assay [6] (setting [8]); 92% (active) in assay [6] (at 50.0 µM).
For the compound `CCCC(=O)Oc1ccc(-c2ccccc2)cc1Br`, the growth inhibition in assay [1] (setting [7]) is 2%; in assay [1] (setting [8]), 83% (active); in assay [1] (at 50.0 µM), 96.5% (active); in assay [2] (setting [7]), 2%; in assay [2] (setting [8]), 86% (active); in assay [2] (at 50.0 µM), 91.5% (active). Besides, the growth inhibition in assay [3] (setting [7]) is 4%; in assay [3] (setting [8]), 81% (active); in assay [3] (at 50.0 µM), 94.5% (active); in assay [4] (setting [7]) it was 6%; in assay [4] (setting [8]) it was 84% (active); in assay [4] (at 50.0 µM), 86.7% (active). The growth inhibition in assay [5] (setting [7]) was 18%; in assay [5] (setting [8]), 77% (active); in assay [5] (at 50.0 µM) it was 91.1% (active); in assay [6] (setting [7]), -1%; in assay [6] (setting [8]), 73% (active); in assay [6] (at 50.0 µM), 95.9% (active).
In the case of `O=C1C=CC(=O)C2C3C=CC(CC3)C12` (stereo not given), the growth inhibition is 8% in assay [1] (setting [7]); 29% in assay [1] (setting [8]); 47.1% in assay [1] (at 50.0 µM); 20% in assay [2] (setting [7]); 36% in assay [2] (setting [8]); 43.6% in assay [2] (at 50.0 µM). Further, the growth inhibition in assay [3] (setting [7]) was 10%; in assay [3] (setting [8]) it was 36%; in assay [3] (at 50.0 µM), 70.1% (active); in assay [4] (setting [7]), 14%; in assay [4] (setting [8]) it was 43%; in assay [4] (at 50.0 µM), 78.2% (active). The growth inhibition in assay [5] (setting [7]) is 0%; in assay [5] (setting [8]), 23%; in assay [5] (at 50.0 µM), 92.5% (active); in assay [6] (setting [7]) it was 11%; in assay [6] (setting [8]) it was 39%; in assay [6] (at 50.0 µM) it was 84.6% (active).
As for `CCOC(=O)CCC(NC(=O)C(CSC(c1ccccc1)(c1ccccc1)c1ccccc1)NC(=O)OCc1ccccc1)C(=O)NC(CCC(=O)OCC)C(=O)NC(CCC(=O)OCC)C(=O)NC(CCC(=O)OCC)C(=O)NC(CSC(c1ccccc1)(c1ccccc1)c1ccccc1)C(=O)OC` (stereo not given) (Cbz-C(Trt)E(OEt)E(OEt)E(OEt)E(OEt)C(Trt)-OMe; configuration not given here), the growth inhibition was 1% in assay [1] (setting [7]); 67% in assay [1] (setting [8]); 74.2% (active) in assay [1] (at 50.0 µM); -7% in assay [2] (setting [7]); 63% in assay [2] (setting [8]); 75.8% (active) in assay [2] (at 50.0 µM). Further, the growth inhibition is -1% in assay [3] (setting [7]); 61% in assay [3] (setting [8]); 68% in assay [3] (at 50.0 µM); 7% in assay [4] (setting [7]); 70% (active) in assay [4] (setting [8]); 82.3% (active) in assay [4] (at 50.0 µM). Also, the growth inhibition was -4% in assay [5] (setting [7]); 58% in assay [5] (setting [8]); 72.2% (active) in assay [5] (at 50.0 µM); 2% in assay [6] (setting [7]); 73% (active) in assay [6] (setting [8]); 75.6% (active) in assay [6] (at 50.0 µM).
On to `COc1ccc2oc(-c3ccc(OC)c(OC)c3OC)cc(=O)c2c1`, for which the growth inhibition in assay [1] (setting [7]) was -34%; in assay [1] (setting [8]) it was -26%; in assay [1] (at 50.0 µM), 15.7%; in assay [2] (setting [7]), -47%; in assay [2] (setting [8]), -12%; in assay [2] (at 50.0 µM) it was 22%. The growth inhibition in assay [3] (setting [7]) was -11%; in assay [3] (setting [8]), 50%; in assay [3] (at 50.0 µM) it was 70% (active); in assay [4] (setting [7]), -14%; in assay [4] (setting [8]), 9%; in assay [4] (at 50.0 µM) it was -4.55%. In addition, the growth inhibition in assay [5] (setting [7]) is -15%; in assay [5] (setting [8]), 48%; in assay [5] (at 50.0 µM) it was 51.2%; in assay [6] (setting [7]), -39%; in assay [6] (setting [8]), -7%; in assay [6] (at 50.0 µM) it was 4.8%.
`O=C1O/C(=C\c2ccccc2)c2ccccc21`: the growth inhibition is 3% in assay [1] (setting [7]); 66% in assay [1] (setting [8]); 46.5% in assay [1] (at 50.0 µM); -41% in assay [2] (setting [7]); 20% in assay [2] (setting [8]); 37.1% in assay [2] (at 50.0 µM). The growth inhibition in assay [3] (setting [7]) was 1%; in assay [3] (setting [8]), 47%; in assay [3] (at 50.0 µM) it was 47.6%; in assay [4] (setting [7]), -4%; in assay [4] (setting [8]) it was -1%; in assay [4] (at 50.0 µM), 1.8%. The growth inhibition in assay [5] (setting [7]) is 40%; in assay [5] (setting [8]) it was 63%; in assay [5] (at 50.0 µM), 54.5%; in assay [6] (setting [7]), 2%; in assay [6] (setting [8]), 50%; in assay [6] (at 50.0 µM) it was 68.3%.
As to `Cc1cccc[n+]1CC(=O)c1cccc(O)c1`, the growth inhibition in assay [1] (setting [7]) is 1%; in assay [1] (setting [8]) it was -2%; in assay [1] (at 50.0 µM) it was -11.1%; in assay [2] (setting [7]), -2%; in assay [2] (setting [8]), 4%; in assay [2] (at 50.0 µM), -3.5%. In addition, the growth inhibition is 0% in assay [3] (setting [7]); -2% in assay [3] (setting [8]); -7.45% in assay [3] (at 50.0 µM); 4% in assay [4] (setting [7]); -4% in assay [4] (setting [8]); 36.6% in assay [4] (at 50.0 µM). Besides, the growth inhibition was 1% in assay [5] (setting [7]); -3% in assay [5] (setting [8]); -13.6% in assay [5] (at 50.0 µM); -2% in assay [6] (setting [7]); -4% in assay [6] (setting [8]); 7.25% in assay [6] (at 50.0 µM).
With `CCc1ccc(/C=C/c2ccc([N+](=O)[O-])cc2)nc1`, the growth inhibition in assay [1] (setting [7]) is 0%; in assay [1] (setting [8]) it was 68%; in assay [1] (at 50.0 µM), 62.2%; in assay [2] (setting [7]), -5%; in assay [2] (setting [8]), 41%; in assay [2] (at 50.0 µM), 40.6%. Besides, the growth inhibition in assay [3] (setting [7]) is -5%; in assay [3] (setting [8]) it was 42%; in assay [3] (at 50.0 µM), 33.5%; in assay [4] (setting [7]), 6%; in assay [4] (setting [8]), 39%; in assay [4] (at 50.0 µM), 7.1%. Further, the growth inhibition in assay [5] (setting [7]) is -5%; in assay [5] (setting [8]), -8%; in assay [5] (at 50.0 µM), 45.9%; in assay [6] (setting [7]), 3%; in assay [6] (setting [8]), 44%; in assay [6] (at 50.0 µM), 69.5%.
As to `O=C1C(=O)C(Cc2ccccc2)(c2ccccc2)C(=O)N1c1ccccc1` (stereo not given), the growth inhibition in assay [1] (setting [7]) was 0%; in assay [1] (setting [8]) it was 42%; in assay [1] (at 50.0 µM) it was 68.2%; in assay [2] (setting [7]), -3%; in assay [2] (setting [8]), 59%; in assay [2] (at 50.0 µM), 6.25%. The growth inhibition in assay [3] (setting [7]) was -2%; in assay [3] (setting [8]), 70% (active); in assay [3] (at 50.0 µM) it was 54.6%; in assay [4] (setting [7]) it was 3%; in assay [4] (setting [8]) it was 22%; in assay [4] (at 50.0 µM) it was -9.8%. The growth inhibition was -1% in assay [5] (setting [7]); 52% in assay [5] (setting [8]); 10.3% in assay [5] (at 50.0 µM); 1% in assay [6] (setting [7]); 62% in assay [6] (setting [8]); 40.4% in assay [6] (at 50.0 µM).
